Where “and” joins values, the source holds several entries; their conditions need not be identical. Identical values can stand only once. Some structures have more than one record in an assay (separate samples or runs), and their calls can disagree. Calls of active or inactive are those of the source.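 How the source made its calls, unless noted: active means normalized viability below 100% at a tested concentration; inactive means the rest.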
How the values were obtained:
[1] = viability loss with induced miR-34 in A549 – imaging, A549 dox-inducible miR-34, nuclei and caspase counts, primary screen (AID 1347080;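 active means compounds whose cell count with miR-34 switched on is under 0.7 times the count with it off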); conditions: A549 miR-34 inducible, Hoechst nuclei count, 48 h
[2] = MELAS cybrid and Rieske KO viability enhancers – cell-based, MELAS cybrids, Rieske KO mouse fibroblasts, CellTiter-Glo, primary screen (AID 1508586;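 active means mean z-score across replicates of 1.96 or higher in either the MELAS or the Rieske mutant cell line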;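 further: z relative to plate mean and SD of compound and empty wells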); conditions: low glucose
[3] = drug combination growth inhibition, ovarian cancer – cell-based, oncology-focused library, rucaparib conditional, profiling panel (AID 1508598); conditions: patient-derived ovarian cancer cells, CellTiter-Glo viability, 144 h, stronger effect = lower value
[4] = stronger effect = lower value, cell number ratio, induced over uninduced
[5] = measured here: relative caspase fold change +Dox/-Dox
[6] = measured here: total cells with miR-34 induction, stronger effect = lower value
[7] = measured here: total cells without miR-34 induction
[8] = MELAS cybrid survival, CellTiter-Glo 48 h, stronger effect = higher value
[9] = Rieske KO mouse fibroblast survival, CellTiter-Glo 72 h
[10] = at 0.000305 µM, OCI-C5x cells, with rucaparib 10 µM, 100% = cells with rucaparib alone
[11] = at 0.000305 µM, OCI-C5x cells, without rucaparib
[12] = at 0.000305 µM, OCI-P5x cells, with rucaparib 20 µM, 100% = cells with rucaparib alone
[13] = at 0.000305 µM, OCI-P5x cells, without rucaparib
[14] = at 0.00122 µM, OCI-C5x cells, with rucaparib 10 µM, 100% = cells with rucaparib alone
[15] = at 0.00122 µM, OCI-C5x cells, without rucaparib
[16] = at 0.00122 µM, OCI-P5x cells, with rucaparib 20 µM, 100% = cells with rucaparib alone
[17] = at 0.00122 µM, OCI-P5x cells, without rucaparib
[18] = at 0.00488 µM, OCI-C5x cells, with rucaparib 10 µM, 100% = cells with rucaparib alone
[19] = at 0.00488 µM, OCI-C5x cells, without rucaparib
[20] = at 0.00488 µM, OCI-P5x cells, with rucaparib 20 µM, 100% = cells with rucaparib alone
[21] = at 0.00488 µM, OCI-P5x cells, without rucaparib
[22] = at 0.0195 µM, OCI-C5x cells, with rucaparib 10 µM, 100% = cells with rucaparib alone
[23] = at 0.0195 µM, OCI-C5x cells, without rucaparib
[24] = at 0.0195 µM, OCI-P5x cells, with rucaparib 20 µM, 100% = cells with rucaparib alone
[25] = at 0.0195 µM, OCI-P5x cells, without rucaparib
[26] = at 0.0781 µM, OCI-C5x cells, with rucaparib 10 µM, 100% = cells with rucaparib alone
[27] = at 0.0781 µM, OCI-C5x cells, without rucaparib
[28] = at 0.0781 µM, OCI-P5x cells, with rucaparib 20 µM, 100% = cells with rucaparib alone
[29] = at 0.0781 µM, OCI-P5x cells, without rucaparib
[30] = at 0.313 µM, OCI-C5x cells, with rucaparib 10 µM, 100% = cells with rucaparib alone
[31] = at 0.313 µM, OCI-C5x cells, without rucaparib
[32] = at 0.313 µM, OCI-P5x cells, with rucaparib 20 µM, 100% = cells with rucaparib alone
[33] = at 0.313 µM, OCI-P5x cells, without rucaparib
[34] = at 1.25 µM, OCI-C5x cells, with rucaparib 10 µM, 100% = cells with rucaparib alone
[35] = at 1.25 µM, OCI-C5x cells, without rucaparib
[36] = at 1.25 µM, OCI-P5x cells, with rucaparib 20 µM, 100% = cells with rucaparib alone
[37] = at 1.25 µM, OCI-P5x cells, without rucaparib
[38] = at 5 µM, OCI-C5x cells, with rucaparib 10 µM, 100% = cells with rucaparib alone
[39] = at 5 µM, OCI-C5x cells, without rucaparib
[40] = at 5 µM, OCI-P5x cells, with rucaparib 20 µM, 100% = cells with rucaparib alone
[41] = at 5 µM, OCI-P5x cells, without rucaparib

C=CS(=O)(=O)NC1CCN(C(=O)CNc2cc(I)c(Cl)cc2OC)CC1
inactive: fold change [1, 4] 1.09 | z-score [2, 8] 0.491 | viability [3, 10] 129% | viability [3, 11] 112% | viability [3, 13] 100% | viability [3, 14] 117% | viability [3, 15] 106% | viability [3, 16] 108% | viability [3, 17] 101% | viability [3, 18] 110% | viability [3, 19] 116% | viability [3, 20] 103% | viability [3, 21] 102% | viability [3, 22] 117% | viability [3, 23] 102% | viability [3, 24] 101% | viability [3, 26] 121% | viability [3, 27] 107% | viability [3, 28] 107% | viability [3, 30] 119% | viability [3, 34] 111% | viability [3, 35] 106% | viability [3, 38] 117% | viability [3, 39] 105%
0.391: fold change [1, 5]
1.48: z-score [2, 9]
active: viability [3, 12] 97.3% | viability [3, 25] 96.9% | viability [3, 29] 90.5% | viability [3, 31] 93.3% | viability [3, 32] 93.4% | viability [3, 33] 95.6% | viability [3, 36] 96.2% | viability [3, 37] 84.8% | viability [3, 40] 90.8% | viability [3, 41] 86%
4400: cell count [1, 6]
4020: cell count [1, 7]

CN(C)CCSSCCNC(=O)C1CCN(C(=O)CSc2ccc(Cl)cc2)CC1
1: z-score [2, 9]
8530: cell count [1, 7]
active: viability [3, 13] 95.4% | viability [3, 25] 100% | viability [3, 29] 95.1% | viability [3, 31] 91.9% | viability [3, 32] 98.4% | viability [3, 33] 89.4% | viability [3, 36] 93.2% | viability [3, 37] 90.1% | viability [3, 40] 88.3% | viability [3, 41] 87.3%
7870: cell count [1, 6]
inactive: fold change [1, 4] 0.922 | z-score [2, 8] -0.0132 | viability [3, 10] 118% | viability [3, 11] 110% | viability [3, 12] 103% | viability [3, 14] 117% | viability [3, 15] 112% | viability [3, 16] 102% | viability [3, 17] 101% | viability [3, 18] 126% | viability [3, 19] 112% | viability [3, 20] 109% | viability [3, 21] 103% | viability [3, 22] 122% | viability [3, 23] 105% | viability [3, 24] 106% | viability [3, 26] 129% | viability [3, 27] 112% | viability [3, 28] 103% | viability [3, 30] 124% | viability [3, 34] 120% | viability [3, 35] 112% | viability [3, 38] 137% | viability [3, 39] 140%
0.314: fold change [1, 5]

CCCc1ccc(OCC(=O)N(Cc2nc(-c3cccnc3)no2)C(C)C)cc1
inactive: fold change [1, 4] 0.834 | z-score [2, 8] -0.333 | viability [3, 10] 116% | viability [3, 11] 115% | viability [3, 13] 106% | viability [3, 14] 125% | viability [3, 15] 122% | viability [3, 16] 102% | viability [3, 18] 129% | viability [3, 19] 104% | viability [3, 20] 105% | viability [3, 21] 101% | viability [3, 22] 118% | viability [3, 23] 110% | viability [3, 25] 102% | viability [3, 26] 134% | viability [3, 27] 114% | viability [3, 28] 104% | viability [3, 29] 103% | viability [3, 30] 120% | viability [3, 31] 110% | viability [3, 33] 101% | viability [3, 34] 115% | viability [3, 35] 112% | viability [3, 36] 103% | viability [3, 39] 111% | viability [3, 41] 100%
7990: cell count [1, 7]
active: viability [3, 12] 98% | viability [3, 17] 98.6% | viability [3, 24] 97.5% | viability [3, 32] 98.3% | viability [3, 37] 96.3% | viability [3, 38] 99.7% | viability [3, 40] 93.2%
6670: cell count [1, 6]
0.57: fold change [1, 5]
0.238: z-score [2, 9]

Cn1c(=O)cc(N2CCCC(N)C2)n(Cc2ccccc2C#N)c1=O (stereo not given)
inactive: fold change [1, 4] 0.958 | z-score [2, 8] -0.12
-0.0809: z-score [2, 9]
8510: cell count [1, 6]
8880: cell count [1, 7]
0.837: fold change [1, 5]

COc1cc(Br)c(Nc2nc(-c3c(C)nc4ncccn34)cs2)c(Br)c1
0.545 and -1.29: z-score [2, 9]
0.552 and 0.466: fold change [1, 5]
active: viability [3, 12] 95.1% | viability [3, 13] 90.4% | viability [3, 16] 94.4% | viability [3, 17] 96.8% | viability [3, 21] 95.9% | viability [3, 29] 98.6% | viability [3, 36] 78.1% | viability [3, 37] 97.5% | viability [3, 40] 30.8% | viability [3, 41] 19%
inactive: fold change [1, 4] 1.04 and 0.88 | viability [3, 10] 125% | viability [3, 11] 110% | viability [3, 14] 131% | viability [3, 15] 111% | viability [3, 18] 131% | viability [3, 19] 109% | viability [3, 20] 100% | viability [3, 22] 135% | viability [3, 23] 110% | viability [3, 24] 101% | viability [3, 25] 102% | viability [3, 26] 136% | viability [3, 27] 111% | viability [3, 28] 101% | viability [3, 30] 118% | viability [3, 31] 108% | viability [3, 32] 100% | viability [3, 33] 100% | viability [3, 34] 122% | viability [3, 35] 115% | viability [3, 38] 129% | viability [3, 39] 140%
1800 and 1730: cell count [1, 6]
2.29 (active) and 1.89 (inactive): z-score [2, 8]
1740 and 1960: cell count [1, 7]

O=C(Nc1ccc(S(=O)(=O)Nc2ccccc2Cl)c(Cl)c1)c1ccccn1
8970: cell count [1, 7]
8160: cell count [1, 6]
-0.0416: z-score [2, 9]
0.513: fold change [1, 5]
inactive: fold change [1, 4] 0.91 | z-score [2, 8] -0.368

CC1(C)S[C@@H]2C(NC(=O)C(N)c3ccc(O)cc3)C(=O)N2C1C(=O)O (stereo not given in full)
0.664: fold change [1, 5]
inactive: fold change [1, 4] 0.958 | z-score [2, 8] -0.365
9670: cell count [1, 6]
0.721: z-score [2, 9]
10100: cell count [1, 7]

Reference: PubChem BioAssay
